Assay outcomes: PubChem BioAssay, University of Kansas High Throughput Screening Laboratory
The full list was thinned out, with hits kept by preference.
mHTT-CaM PPI inh: mHTT-calmodulin interaction abrogation; AlphaScreen His-mHTT/GST-CaM binding, luminescence; inhibition, % at 15 µM; hit rate 3.6% among 190,000; AID 1671202;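 note: 0% = both proteins with DMSO and 100% = one protein alone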
Target sequence (P42858 whole entry, looked up, stated change not applied): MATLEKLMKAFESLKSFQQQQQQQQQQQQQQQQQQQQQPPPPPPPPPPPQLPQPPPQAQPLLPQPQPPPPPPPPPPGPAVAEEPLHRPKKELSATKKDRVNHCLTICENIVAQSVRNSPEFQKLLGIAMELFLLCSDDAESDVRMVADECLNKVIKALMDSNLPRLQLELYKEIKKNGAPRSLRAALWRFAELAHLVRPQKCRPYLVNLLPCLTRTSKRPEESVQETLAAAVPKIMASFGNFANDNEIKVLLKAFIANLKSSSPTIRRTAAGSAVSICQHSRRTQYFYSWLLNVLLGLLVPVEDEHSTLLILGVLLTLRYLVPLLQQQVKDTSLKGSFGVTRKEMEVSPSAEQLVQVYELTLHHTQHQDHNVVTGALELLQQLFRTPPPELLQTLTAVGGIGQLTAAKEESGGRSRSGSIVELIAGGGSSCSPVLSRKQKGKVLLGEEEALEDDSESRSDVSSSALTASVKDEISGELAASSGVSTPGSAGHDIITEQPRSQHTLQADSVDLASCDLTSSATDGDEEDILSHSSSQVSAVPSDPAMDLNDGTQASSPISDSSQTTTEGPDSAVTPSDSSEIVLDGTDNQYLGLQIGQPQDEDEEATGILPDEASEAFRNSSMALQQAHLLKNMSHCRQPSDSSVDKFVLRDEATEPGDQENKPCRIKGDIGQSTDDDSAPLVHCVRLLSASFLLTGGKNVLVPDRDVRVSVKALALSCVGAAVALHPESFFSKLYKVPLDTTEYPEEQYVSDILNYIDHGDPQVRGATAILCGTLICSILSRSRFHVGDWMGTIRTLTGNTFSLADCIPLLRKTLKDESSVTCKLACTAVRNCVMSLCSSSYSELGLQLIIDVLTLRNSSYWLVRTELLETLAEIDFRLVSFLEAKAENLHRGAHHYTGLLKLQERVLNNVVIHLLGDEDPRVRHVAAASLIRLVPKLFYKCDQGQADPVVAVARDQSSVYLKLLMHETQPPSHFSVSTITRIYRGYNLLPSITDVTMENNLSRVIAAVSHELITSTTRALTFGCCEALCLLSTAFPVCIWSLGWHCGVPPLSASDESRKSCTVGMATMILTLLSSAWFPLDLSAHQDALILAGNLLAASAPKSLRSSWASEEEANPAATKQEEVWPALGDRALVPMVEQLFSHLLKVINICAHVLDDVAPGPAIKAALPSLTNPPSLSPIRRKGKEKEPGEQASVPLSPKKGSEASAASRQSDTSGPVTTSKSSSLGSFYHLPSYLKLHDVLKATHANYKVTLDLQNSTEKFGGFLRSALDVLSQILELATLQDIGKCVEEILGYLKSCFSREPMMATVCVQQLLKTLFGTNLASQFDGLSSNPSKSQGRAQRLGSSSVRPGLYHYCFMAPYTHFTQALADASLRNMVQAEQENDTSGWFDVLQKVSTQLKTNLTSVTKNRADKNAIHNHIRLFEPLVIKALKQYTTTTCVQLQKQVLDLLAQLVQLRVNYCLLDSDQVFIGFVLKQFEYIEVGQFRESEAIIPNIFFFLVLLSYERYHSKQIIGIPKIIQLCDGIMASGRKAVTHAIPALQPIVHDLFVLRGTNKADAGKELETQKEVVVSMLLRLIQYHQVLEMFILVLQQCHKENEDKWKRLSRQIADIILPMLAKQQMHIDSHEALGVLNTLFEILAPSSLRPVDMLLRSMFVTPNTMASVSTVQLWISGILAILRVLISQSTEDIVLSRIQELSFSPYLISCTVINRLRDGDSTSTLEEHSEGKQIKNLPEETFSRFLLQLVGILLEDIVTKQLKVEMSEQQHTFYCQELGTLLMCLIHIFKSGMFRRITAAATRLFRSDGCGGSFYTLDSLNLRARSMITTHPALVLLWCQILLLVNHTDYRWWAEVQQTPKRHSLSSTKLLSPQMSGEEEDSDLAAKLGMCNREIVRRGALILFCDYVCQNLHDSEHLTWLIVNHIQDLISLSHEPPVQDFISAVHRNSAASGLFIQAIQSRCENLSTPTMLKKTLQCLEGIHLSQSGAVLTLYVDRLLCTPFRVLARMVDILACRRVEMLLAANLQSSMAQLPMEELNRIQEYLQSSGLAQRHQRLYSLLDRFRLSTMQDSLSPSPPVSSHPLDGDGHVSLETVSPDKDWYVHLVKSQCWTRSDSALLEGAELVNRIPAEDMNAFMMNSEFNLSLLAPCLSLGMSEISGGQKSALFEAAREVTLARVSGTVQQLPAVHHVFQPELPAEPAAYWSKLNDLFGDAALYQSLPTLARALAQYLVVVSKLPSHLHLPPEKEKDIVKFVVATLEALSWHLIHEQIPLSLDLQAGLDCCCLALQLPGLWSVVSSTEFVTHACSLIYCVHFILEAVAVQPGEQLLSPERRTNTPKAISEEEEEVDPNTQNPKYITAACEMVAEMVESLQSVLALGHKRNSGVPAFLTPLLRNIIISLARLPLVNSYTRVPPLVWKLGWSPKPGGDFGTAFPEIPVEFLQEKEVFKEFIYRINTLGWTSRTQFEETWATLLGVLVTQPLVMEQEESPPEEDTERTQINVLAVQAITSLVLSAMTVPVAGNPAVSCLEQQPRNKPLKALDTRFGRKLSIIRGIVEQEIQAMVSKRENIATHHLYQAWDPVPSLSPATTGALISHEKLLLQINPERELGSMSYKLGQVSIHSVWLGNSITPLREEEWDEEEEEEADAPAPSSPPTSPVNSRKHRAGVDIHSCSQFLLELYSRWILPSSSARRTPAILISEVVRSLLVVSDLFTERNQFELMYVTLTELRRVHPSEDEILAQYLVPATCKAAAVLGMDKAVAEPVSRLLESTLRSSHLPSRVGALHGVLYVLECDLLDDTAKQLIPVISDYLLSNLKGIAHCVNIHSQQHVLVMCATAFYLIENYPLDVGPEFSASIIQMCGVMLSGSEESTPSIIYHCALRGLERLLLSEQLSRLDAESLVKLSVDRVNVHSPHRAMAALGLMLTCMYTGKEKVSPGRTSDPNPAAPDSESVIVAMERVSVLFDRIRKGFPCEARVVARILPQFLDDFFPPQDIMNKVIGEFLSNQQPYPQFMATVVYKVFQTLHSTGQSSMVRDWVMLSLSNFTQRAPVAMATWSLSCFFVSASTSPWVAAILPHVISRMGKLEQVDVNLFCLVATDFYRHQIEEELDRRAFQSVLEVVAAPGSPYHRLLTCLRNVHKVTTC
Pf apPOL inh: Pf-apPOL DNA polymerase inhibition; Recombinant Pf-apPOL, molecular beacon fluorescence, 1.5 h; inhibition, % at 10 µM; hit rate 0.25% among 210,000; AID 1794808
* marks the source's active call; other numbers are inactive results; · = no result given; ! = a repeat was not active. Cut-off read from the data, not from the text of the source: active = inhibition above about 50%; inactive = the rest.

SMILES	mHTT-CaM PPI inh	Pf apPOL inh
CCOc1ccc(C2N(c3ccc(Cl)cc3)C(=O)C3CCCN32)cc1OC (stereo not given)	30	-6
Cc1ccc(NC(=O)c2cc3n(n2)CCCC3)c(F)c1	-7	1
Cc1cc(-c2nnc(NC(=O)C(C)(C)Oc3ccc(Cl)cc3)o2)c(C)o1	98*	-136
COc1cccc(Oc2c(C(F)(F)F)oc3c(CN(C)C)c(O)ccc3c2=O)c1	-3	-7
COc1ccccc1/C=C/C=c1\sc2nc(=O)c(Cc3ccccc3)nn2c1=O	51*	-5
CC(=O)C1=C(C)NC(SCC(=O)c2ccc([N+](=O)[O-])cc2)=C(C#N)C1c1ccccc1Cl (stereo not given)	61*	-18
Cc1oc(C2CCN(C(=O)c3cc4ccccc4[nH]3)CC2)nc1C(=O)N(C)C	17	-3
CCC(C)(C(=O)NC1CCCC1)N(Cc1cccs1)C(=O)CNC(C)=O (stereo not given)	0	-6
COc1ccc(Br)cc1C=Nc1c(-c2ccco2)nc2ccccn12	46	5
COc1ccc(-n2nc3c(c2NC(=O)/C=C/c2ccccc2)CSC3)cc1	52*	-1
COc1ccccc1N1CCN(CC(O)COc2ccccc2C(C)(C)C)CC1 (stereo not given)	19	-2
COc1ccccc1NC(=O)CN1C(=O)C(c2ccc(Cl)cc2)=NC1(C)C	1	-12
Cc1ccccc1/C=C1\C(=O)Nc2ccc(F)cc21	100*	-10
Cc1ccc(Cc2c(C)nc3nc(SCC(=O)NC4CC4)nn3c2C)cc1	3	-2
COc1ccc(OC)c(NC(=O)N2CC(C)Oc3ccc(C)cc32)c1 (stereo not given)	62*	-16
CCOCCCNC(=O)c1nc(-c2cccc(F)c2)n2c1CCCCC2	20	-2
Cn1c(N=C(N)c2ccc([N+](=O)[O-])cc2)nc2ccccc21	6	-2
COC(=O)c1cnc2nc(C)ccc2c1Nc1ccc(C)c(Cl)c1	78*	0
Cc1ccc(S(=O)(=O)N2CCN(CC(=O)Nc3ccc(F)cc3)CC2)c(C)c1	1	-3
CCOc1ccc(Nc2nc(C)c([N+](=O)[O-])c(N(C)c3ccccc3)n2)cc1	19	-1
COc1ccc(Nc2nc(Cl)nc(NC(C)C)n2)cc1	6	-3
CC(C)CC1C(=O)N(Cc2cn(CCC3OCCO3)nn2)CCS(=O)(=O)N1Cc1ccc(-c2cccc(N(C)C)c2)cc1 (stereo not given)	72*	2
CCCC(=O)Nc1nc(-c2ccccc2)cs1	4	-6
O=C1C(=O)N(Cc2ccc(F)cc2)c2ccccc21	45	0
COc1ccc(C2=NOC(C(=O)NC(C)(C)C)C2)cc1OC (stereo not given)	-11	0
SMILES	mHTT-CaM PPI inh	Pf apPOL inh
CC(C)(C)c1cc2nc(C(F)(F)F)cc(SCCOC(=O)c3ccccc3Cl)n2n1	·	-2
CCCc1cc(-c2[nH]ncc2-c2ccc3c(c2)OCCCO3)c(O)cc1OC	76*	-7
Cc1nc(-c2nonc2N)no1	-2	·
O=C(NCc1ccc(N2CCCC2)cc1)c1ccc(N2CCNC(c3ccccc3)C2)nc1 (stereo not given)	79*	0
COCCCNC(=O)c1cnc(N2CCN(c3ccccc3OC)CC2)c2ccccc12	18	-2
O=C(Cc1cccc(F)c1)Nc1nnc(C2CC(=O)N(c3ccc(Cl)cc3)C2)o1 (stereo not given)	6	-2
COc1ccc(C2CC(c3ccc(F)cc3)=NN2C(=O)CN2CCCCC2C)cc1 (stereo not given)	22	-3
CC1C(=O)N(Cc2cn(CCC3OCCCO3)nn2)CCS(=O)(=O)N1Cc1ccc(-c2cccc(N(C)C)c2)cc1 (stereo not given)	40	-2
CN(Cc1ccccc1)c1ncnc(N)c1[N+](=O)[O-]	9	92*!
CCC1CN(C(=O)Nc2ccc(F)c(Cl)c2)c2ccccc2O1 (stereo not given)	-10	-7
CCOC(=O)CNC(=O)N1CCN(Cc2nc3cccnc3n2-c2ccc(F)cc2)CC1	-2	-1
Cc1noc(C2CCCCN2Cc2nc(-c3cccs3)no2)n1 (stereo not given)	0	-3
CC(=O)N(C)CC(=O)N1N=C(c2ccc(C)c(C)c2)CC1c1ccccc1 (stereo not given)	54*	-2
Cc1ccc(NC(=O)CN(C)S(=O)(=O)c2ccc3[nH]c4c(c3c2)CCCC4)c(Cl)c1	43	-5
Cc1ccc(CNC(=O)CCC2CCCCC2)cc1	-11	1
Cc1ccc(NC(=O)N2CCc3nc4cc[nH]n4c(=O)c3C2)c(C)c1	-1	-6
COc1cc(C2C(C#N)=C(N)N(c3cccc([N+](=O)[O-])c3)C3=C2C(=O)CCC3)cc(OC)c1OC (stereo not given)	1	85*
COc1ccc(C(=O)N2CCc3nc4cc(-c5ccccc5)[nH]n4c(=O)c3C2)c(OC)n1	-3	-1
CCN1c2cc(C)ccc2-n2cccc2C12CCN(C(=O)NC(C)C)CC2	99*	2
COc1ccc(C(O)CN2CCN(c3ccccc3F)CC2)cc1 (stereo not given)	7	1
O=C1N(CC[C@@H](O)c2ccccc2)CCC12CCC(c1ccccc1)CC2 (stereo not given in full)	-3	-10
